Assay results reported in the supplement of paper PMC9694430.
Several values for one entry are separate records, joined by “and”; a condition that tells them apart may be missing. Identical values can stand only once.

What was measured:
Assay in all cases: thermal shift delta Tm vs DMSO control; higher = stronger stabilization (binding)
Conditions in all cases: 12.5 µM; protein concentration 2 µM
[1] = test system: LOC_OS01G01410-cb001
How it was run: (§1)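 Thermal shift values come from differential scanning fluorimetry on purified rice kinase domains made in E. coli, with melting temperatures obtained from Boltzmann fits. Samples of 19.5 μl held 2 μM kinase, 100 mM potassium phosphate pH 7.5, 150 mM NaCl, 10% glycerol, 5 × SYPRO Orange and compound in DMSO, and were heated from 25°C to 95°C at 0.05°C/s. Each shift is a triplicate mean relative to the DMSO-only protein sample.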

[2] = test system: LOC_OS01G02750-cb003
How it was run: as §1

[3] = test system: LOC_OS01G10900-cb004
How it was run: as §1

[4] = test system: LOC_OS01G13800-cb001
How it was run: as §1

[5] = test system: LOC_OS01G14860-cb001
How it was run: as §1

[6] = test system: LOC_OS01G21960-cb002
How it was run: as §1

[7] = test system: LOC_OS01G39600-cb002
How it was run: as §1

[8] = test system: LOC_OS01G48390-cb002
How it was run: as §1

[9] = test system: LOC_OS01G51400-cb002
How it was run: as §1

[10] = test system: T1, LOC_OS01G52050-cb004
T1 sequence (whole entry): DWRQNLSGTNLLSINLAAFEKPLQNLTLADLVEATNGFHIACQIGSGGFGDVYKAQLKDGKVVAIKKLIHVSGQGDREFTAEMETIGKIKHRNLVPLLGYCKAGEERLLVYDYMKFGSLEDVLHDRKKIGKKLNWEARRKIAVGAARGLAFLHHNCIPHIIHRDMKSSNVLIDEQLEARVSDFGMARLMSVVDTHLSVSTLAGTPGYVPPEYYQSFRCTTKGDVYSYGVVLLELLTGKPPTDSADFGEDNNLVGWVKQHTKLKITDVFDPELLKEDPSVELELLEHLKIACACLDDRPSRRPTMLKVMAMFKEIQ
How it was run: as §1

[11] = test system: LOC_OS01G57100-cb003
How it was run: as §1

[12] = test system: LOC_OS01G60330-cb001
How it was run: as §1

[13] = test system: LOC_OS01G60700-cb002
How it was run: as §1

[14] = test system: LOC_OS01G63280-cb003
How it was run: as §1

[15] = test system: LOC_OS01G67340-cb003
How it was run: as §1

[16] = test system: LOC_OS01G70970-cb002
How it was run: as §1

[17] = test system: LOC_OS02G07810-cb001
How it was run: as §1

[18] = test system: LOC_OS02G08530-cb003
How it was run: as §1

[19] = test system: LOC_OS02G14120-cb001
How it was run: as §1

[20] = test system: LOC_OS02G17970-cb001
How it was run: as §1
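Note: purified Escherichia coli-expressed rice kinase domain construct.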

Row | Structure (SMILES) | thermal shift delta Tm [1] | thermal shift delta Tm [2] | thermal shift delta Tm [3] | thermal shift delta Tm [4] | thermal shift delta Tm [5] | thermal shift delta Tm [6] | thermal shift delta Tm [7] | thermal shift delta Tm [8] | thermal shift delta Tm [9] | thermal shift delta Tm [10] | thermal shift delta Tm [11] | thermal shift delta Tm [12] | thermal shift delta Tm [13] | thermal shift delta Tm [14] | thermal shift delta Tm [15] | thermal shift delta Tm [16] | thermal shift delta Tm [17] | thermal shift delta Tm [18] | thermal shift delta Tm [19] | thermal shift delta Tm [20]
1 | C[C@H](CN(C)C)Oc1nc(Nc2cc3cccc(Cl)c3cn2)cnc1C#N | 0.28 °C | 1.3 °C | 0.44 °C | 0.1 °C | 0.9 °C | 1.95 °C | 0.03 °C | 4.18 °C | 0.08 °C | 1.79 °C | 0.95 °C | 1.48 °C | 1.39 °C | 0.39 °C | 0.6 °C | 0.34 °C | 0.31 °C | 1.68 °C | 2.95 °C | 2.26 °C
2 | CC(C)(C)c1cnc(CSc2cnc(NC(=O)C3CCNCC3)s2)o1 | 1.11 °C | 10.9 °C | 3.68 °C | 0.5 °C | 5.74 °C | 0.34 °C | 0.92 °C | 6.3 °C | 0.67 °C | 0.49 °C | 0.61 °C | 1.41 °C | 1.28 °C | 0.71 °C | -0.45 °C | 0.26 °C | 0.43 °C | 0.72 °C | 0.42 °C | -0.01 °C
3 | CCN(CC)CCNC(=O)c1c(C)[nH]c(/C=C2\C(=O)Nc3ccc(F)cc32)c1C [Sunitinib Malate] | 4.49 °C | 1.04 °C | 0.54 °C | -0.1 °C | 1.29 °C | 2.13 °C | 2.58 °C | 2.08 °C | 0 °C | 7.04 °C | 0.44 °C | 9.27 °C | 0.27 °C | 0.02 °C | 2.37 °C | 7 °C | -0.25 °C | 5.21 °C | 7.4 °C | -0.05 °C
4 | O=C1NCCc2[nH]c(-c3ccncc3)cc21 | 0.69 °C | -0.36 °C | 0.12 °C | 0.78 °C | 5.61 °C | 2.12 °C | -0.24 °C | 0.48 °C | 0.19 °C | 1.31 °C | 1.88 °C | 1.38 °C | 0.92 °C | 0.5 °C | 1.42 °C | 0.32 °C | 0.78 °C | 2.64 °C | 1.75 °C | 0.79 °C
5 | Cc1n[nH]c2ncc(C(=O)N3CCC[C@H]3c3ccc(Cl)cc3)cc12 | 0.63 °C | 0.98 °C | 0.41 °C | 0.18 °C | 4.68 °C | 0.38 °C | 0.88 °C | 0.19 °C | 0.21 °C | 3.46 °C | 0.92 °C | 0.11 °C | 0.24 °C | 0.09 °C | 0.25 °C | 0.34 °C | -0.7 °C | 1.34 °C | 1.35 °C | 0.38 °C
6 | CN(c1ncccc1CNc1nc(Nc2ccc3c(c2)CC(=O)N3)ncc1C(F)(F)F)S(C)(=O)=O | 1.79 °C and 2.31 °C | 3.54 °C and 4.36 °C | 1.71 °C and 2.09 °C | -0.44 °C and -0.69 °C | 4.96 °C and 3.99 °C | 2.13 °C and 2.41 °C | 8.29 °C and 12.3 °C | 2.62 °C and 2.82 °C | 1.29 °C and 1.71 °C | 5.25 °C and 6.24 °C | 1.74 °C and 1.7 °C | 2.27 °C and 2.55 °C | 0.88 °C and 1.26 °C | 2.29 °C and 3.24 °C | 1.9 °C and 2.14 °C | 6.41 °C and 7.59 °C | 0.34 °C and 0.67 °C | 1.99 °C and 2.23 °C | 4.47 °C and 5.67 °C | 0.58 °C and 1.27 °C
7 | COc1cc2c(Oc3ccc4[nH]c(C)cc4c3F)ncnc2cc1OCCCN1CCCC1 [Cediranib (AZD2171)] | 0.9 °C | 0.39 °C | 0.21 °C | 0.33 °C | 0.26 °C | 0.39 °C | 0.22 °C | 0.63 °C | 0.05 °C | 0.09 °C | 0.31 °C | 1.14 °C | 0.79 °C | 0.02 °C | 0.06 °C | 0.42 °C | 0.2 °C | 0.41 °C | 0.33 °C | 0.26 °C
8 | COc1cc(CCc2cc(NC(=O)c3ccc(N4CC(C)NC(C)C4)cc3)n[nH]2)cc(OC)c1 (stereo not given) | 1.93 °C | 0.89 °C | 7.96 °C | -0.99 °C | 0.38 °C | 0.1 °C | 0.43 °C | 6.33 °C | 0.35 °C | 0 °C | 0.84 °C | 0.69 °C | 0.93 °C | 0.35 °C | 0.25 °C | 0.66 °C | 0.89 °C | 1.49 °C | 2.12 °C | -0.05 °C
9 | COc1cc2c(c(OC)c1OC)-c1c(cc3c(c1OC)OCO3)CC(C)C(C)C2 (stereo not given) [Schisandrin B (Sch B)] | 0.01 °C | -0.07 °C | 0.21 °C | -0.06 °C | 0.19 °C | 0.19 °C | -3.57 °C | 0.18 °C | 0.24 °C | -0.05 °C | 0.61 °C | 0.33 °C | 0.75 °C | 0.34 °C | -0.14 °C | 0.46 °C | 0.64 °C | 0.6 °C | 0.07 °C | 0.95 °C
10 | CC1=C(C(=O)Nc2ccc3[nH]ncc3c2)C(c2ccc(F)cc2)NC(=O)N1 (stereo not given) | 0.44 °C | 1.19 °C | 0.21 °C | 0.88 °C | 0.96 °C | 0.9 °C | 0.5 °C | 0.28 °C | 0.23 °C | 4.76 °C | 2.16 °C | 0.38 °C | 0.62 °C | 0.82 °C | 0.41 °C | 0.4 °C | -0.36 °C | 0.77 °C | 2.32 °C | 0.88 °C
11 | C[C@H](NC(=O)c1c(N)nn2cccnc12)c1cc2cccc(C#Cc3cnn(C)c3)c2c(=O)n1-c1ccccc1 | -0.14 °C | 1.49 °C | -0.2 °C | 0 °C | 0.51 °C | 0.17 °C | 0.28 °C | 0.19 °C | 0.28 °C | 2.08 °C | 1.25 °C | 0.23 °C | -0.49 °C | 0 °C | 0.21 °C | 0.36 °C | -0.71 °C | 0.78 °C | 0.56 °C | 0.54 °C
